Measured potencies and affinities stand elsewhere. Unmarked numbers belong to inactive results. How the calls were made is not given here.
Further: 0% is about no effect.

For the assay the following is noted: Ebola virus entry assay, green fluorescence channel.
`CC(CN(C)C)C(C)(O)Cc1ccc(Cl)cc1` (centres undefined): the efficacy is 33.9%.

For the compound `CC(NN)c1ccccc1` (centres undefined), the efficacy is -30%.

In the case of `CN(c1nccc(=O)[nH]1)C1CCN(c2nc3ccccc3n2Cc2ccc(F)cc2)CC1`, the efficacy was 66.4%.

For the compound `NS(=O)(=O)c1cc2c(cc1Cl)NC(C(Cl)Cl)NS2(=O)=O` (centres undefined), the efficacy was -21%.

Turning to `CCN1CCN(C(=O)N[C@@H](C(=O)N[C@@H]2C(=O)N3[C@@H]2SC(C)(C)[C@H]3C(=O)O)c2ccccc2)C(=O)C1=O`, the efficacy was -32.7%.

As for `CN1C(C)(C)CCCC1(C)C`, the efficacy was 14.2%.

`O=C(O)c1ccc(=O)[nH]c1`: the efficacy was -14.8%.

For the compound `O=C(CCCl)NCc1ccccc1`, the efficacy is -26.1%.

As to `Oc1ccccc1-c1nnco1`, the efficacy is 7.99%.

Regarding `COc1ccccc1N1CCN(CCCCNC(=O)c2ccc(-c3ccc(C(C)=O)cc3)cc2)CC1`, the efficacy was 25.2%.

As to `O=c1cc[nH]c(=S)[nH]1`, the efficacy was 12.4%.

Consider `CO[C@@]1(NC(=O)CSCC#N)C(=O)N2C(C(=O)O)=C(CSc3nnnn3C)CS[C@@H]21`, for which the efficacy is -13.7%.

With `Cc1c(Nc2ncccc2C(=O)O)cccc1C(F)(F)F`, the efficacy was -17.3%.

`COC(=O)[C@@H](N)CCCN/C(N)=N/[N+](=O)[O-]`: the efficacy was -11.3%.

As to `CC(=O)O[C@@H]1C(=O)O[C@@H]2[C@H]1OC(=O)[C@@H]2OC(C)=O`, the efficacy is -16.6%.

As to `CCCc1ccc(OCC(=O)N2CCN(C(=O)COc3ccc(CCC)cc3OC)CC2)c(OC)c1`, the efficacy was 12.4%.

For the compound `O=C(O)[C@@H]1[C@H]2C[C@H]3c4[nH]c5ccccc5c4CCN3C[C@@H]2CC[C@@H]1O`, the efficacy was 38.8%.

Take `O=C(CCCl)NCCc1ccccc1`: the efficacy is -10.7%.

In the case of `CC(=O)Nc1c(I)c(NC(C)=O)c(I)c(C(=O)O)c1I`, the efficacy was -8.35%.

With `Nc1ccc(S(=O)(=O)Nc2ccccn2)cc1`, the efficacy is -13.9%.

Regarding `CCOc1nc2cccc(C(=O)O)c2n1Cc1ccc(-c2ccccc2-c2nn[nH]n2)cc1`, the efficacy was 27.1%.

Regarding `COC(=O)c1cc(Cl)ccc1NS(=O)(=O)C(F)(F)F`, the efficacy was -9.07%.

As for `CO/N=C(/C(=O)N[C@@H]1C(=O)N2C(C(=O)OCOC(=O)C(C)(C)C)=C(C)CS[C@H]12)c1csc(N)n1`, the efficacy is -17.1%.

In the case of `NC(=O)NC1N=C([O][Al])NC1=O` (centres undefined), the efficacy was 12.9%.

As for `O=C(O)CCCCC(=O)O`, the efficacy is -12.4%.

`Cc1ccc(C(=O)C(C)CN2CCCCC2)cc1` (centres undefined): the efficacy was -18.5%.

Regarding `NCCc1ccn[nH]1`, the efficacy is 19.8%.

On to `c1ccc2sc(SSc3nc4ccccc4s3)nc2c1`, for which the efficacy was -14.3%.

Take `CC(=O)NS(=O)(=O)c1ccc(N)cc1`: the efficacy is 10.9%.

On to `Nc1ccc(S(=O)(=O)Nc2ccc(Cl)nn2)cc1`, for which the efficacy was -19.3%.

On to `CCn1ccc(NS(=O)(=O)c2ccc(N)cc2)nc1=O`, for which the efficacy is -11.6%.

On to `O=C(Cn1ccnc1[N+](=O)[O-])NCc1ccccc1`, for which the efficacy is -10.1%.

Turning to `Oc1ccc(Cl)cc1`, the efficacy is -35.6%.

`C[C@@H](CN1CC(=O)NC(=O)C1)N1CC(=O)NC(=O)C1`: the efficacy was 17.9%.

`CCC(C)(CN(C)C)OC(=O)c1ccccc1` (centres undefined): the efficacy was 37.4%.

Consider `NC(N)=NCCN1CCCCCCC1`, for which the efficacy was -19.4%.

As to `CN(C)CCOC(=O)C(c1ccccc1)C1(O)CCCC1` (centres undefined), the efficacy is 15.2%.

On to `COC(=O)C(Cl)C(=O)OC`, for which the efficacy is 18.5%.

Regarding `CCn1cc(C(=O)O)c(=O)c2cnc(N3CCCC3)nc21`, the efficacy was 11.6%.

For the origin of these results see PubChem BioAssay (NCATS).
